# Counter-ions that a name gives are not always drawn.
# Legend:
# Settings in all cases: compound concentration in added solution (µM; 5 µl added to 20 µl cells): 10; 18 h
# [1] = system: A431; assay: LBPA endosome anti-LBPA integrated intensity (sum per cell), Z-score; higher = more LBPA staining
# Method in brief: (§1)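 Per-cell integrated LBPA or filipin intensity, whole-cell or within LBPA endosomes, is expressed as Z-scores normalised in AcuityXpress. HeLa MZ or A431 cells, 3,500 per well in 20 µl, sat on 5 µl of 10 µM compound solution in duplicate 384-well imaging plates for 18 h. They were then fixed in 4% PFA, stained, imaged in four 20× fields per well and segmented using MetaXpress.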
# [2] = system: HeLa MZ; assay: as above
# Method in brief: as §1
# [3] = system: A431; assay: whole-cell filipin (free cholesterol) integrated intensity, Z-score; higher = more cholesterol staining
# Method in brief: as §1
# [4] = system: HeLa MZ; assay: as above
# Method in brief: as §1
# [5] = system: A431; assay: filipin (cholesterol) integrated intensity within LBPA endosomes, Z-score; higher = more cholesterol in LBPA endosomes
# Method in brief: as §1
# [6] = system: HeLa MZ; assay: as above
# Method in brief: as §1
SMILES,LBPA endosome anti-LBPA integrated intensity (z-score) [1],LBPA endosome anti-LBPA integrated intensity (z-score) [2],whole-cell filipin (z-score) [3],whole-cell filipin (z-score) [4],filipin (z-score) [5],filipin (z-score) [6]
CCOC(=O)c1ccc(N)cc1 [Benzocaine],-0.607,-1.32,-0.4,-0.36,-0.613,-0.643
Clc1cnccn1 [2-Chloropyrazine],-0.346,-0.401,0.139,-0.365,-0.401,-0.492
NC1CCN(c2nc3c(cc2F)c(=O)c(C(=O)O)cn3-c2ccc(F)cc2F)C1 (configuration not stated) [Tosufloxacin hydrochloride],-0.551,-1.59,-0.466,-1.51,-0.679,-0.966
CC(=O)SCC(Cc1ccccc1)C(=O)NCC(=O)OCc1ccccc1 (configuration not stated) [Racecadotril],-0.747,-1.18,-0.139,-0.415,-0.589,-0.468
CC(C(=O)O)c1ccc(-c2ccccc2)c(F)c1 (configuration not stated) [Flurbiprofen],-0.227,0.0649,0.155,-0.426,-0.328,-0.513
CCCc1nc2c(C)cc(-c3nc4ccccc4n3C)cc2n1Cc1ccc(-c2ccccc2C(=O)O)cc1 [Telmisartan],-0.132,0.924,0.0869,0.281,-0.34,-0.264
CCOc1ccc2ccccc2c1C(=O)N[C@@H]1C(=O)N2[C@@H]1SC(C)(C)[C@@H]2C(=O)O [Nafcillin sodium salt monohydrate],-0.558,-0.117,-0.348,-0.195,-0.443,-0.476
COc1ccc(CC(C)NCC(O)c2ccc(O)c(NC=O)c2)cc1 (configuration not stated) [Formoterol fumarate],-0.505,-1.42,0.171,-0.609,-0.478,-0.313
COc1ccccc1OCCNCC(O)COc1cccc2[nH]c3ccccc3c12 (configuration not stated) [Carvedilol],4.32,3.72,2.68,3,3.9,5.27
CN(C)CCOC(=O)C(c1ccccc1)C1(O)CCCC1 (configuration not stated) [Cyclopentolate hydrochloride],-0.331,0.664,0.119,-0.332,-0.39,-0.209
c1ccc2c(c1)CCCC2C1=NCCN1 (configuration not stated) [Tetrahydrozoline hydrochloride],-0.429,1.07,-0.35,0.315,-0.366,0.0856
COc1cc(NS(=O)(=O)c2ccc(N)cc2)ncn1 [Sulfamonomethoxine],-0.448,0.107,-0.452,0.0403,-0.378,-0.344
O=C1CN(/N=C/c2ccc([N+](=O)[O-])o2)C(=O)N1 [Nitrofurantoin],-0.475,-1.22,-0.354,-0.515,-0.501,-0.575
CNNCc1ccc(C(=O)NC(C)C)cc1 [Procarbazine hydrochloride],-0.593,-1.08,-0.286,-0.325,-0.487,-0.664
Cc1nnc(NS(=O)(=O)c2ccc(N)cc2)s1 [Sulfamethizole],-0.497,-0.619,-0.626,-0.62,-0.469,-0.463
CC(C)(C)NC[C@H](O)COc1ccccc1C1CCCC1 [Penbutolol sulfate],1.31,0.815,1.46,0.313,1.3,0.914
Cc1cccc(CN2CCN(C(c3ccccc3)c3ccc(Cl)cc3)CC2)c1 (configuration not stated) [Meclozine dihydrochloride],-0.277,-0.335,-0.336,-0.815,-0.233,-0.413
COc1c(N2C[C@@H]3CCCN[C@@H]3C2)c(F)cc2c(=O)c(C(=O)O)cn(C3CC3)c12 [Moxifloxacin],-0.595,-1.37,-0.138,-0.0544,-0.469,-0.207
C(=C\c1ccccc1)/CN1CCN(C(c2ccccc2)c2ccccc2)CC1 [Cinnarizine],-0.223,0.618,-0.605,-0.52,-0.314,-0.0159
C[C@H](CCC(=O)O)[C@H]1CC[C@H]2[C@@H]3C(=O)C[C@@H]4CC(=O)CC[C@]4(C)[C@H]3CC(=O)[C@]12C [Dehydrocholic acid],-0.567,-0.186,-0.785,-0.553,-0.549,-0.532
CC[C@H]1OC(=O)[C@H](C)[C@@H](O[C@H]2C[C@@](C)(OC)[C@@H](O)[C@H](C)O2)[C@H](C)[C@@H](O[C@@H]2O[C@H](C)C[C@H](N(C)C)[C@H]2O)[C@](C)(OC)C[C@@H](C)C(=O)[C@H](C)[C@@H](O)[C@]1(C)O [Clarithromycin],-0.524,0.332,-0.0542,0.0043,-0.407,-0.21
CCOC1O[C@H]([C@@H](COCc2ccccc2)OCc2ccccc2)[C@H](OCc2ccccc2)[C@H]1O (some centres not stated) [Tribenoside],0.543,2.34,0.649,1.71,0.264,0.525
COc1cc(N)c(Cl)cc1C(=O)NC1CCN(CCCOc2ccc(F)cc2)CC1OC (configuration not stated) [Cisapride],0.467,0.977,-0.114,0.308,0.0889,0.672
NC(=O)c1cnccn1 [Pyrazinamide],-0.586,-0.505,-0.486,-0.665,-0.578,-0.581

SMILES,LBPA endosome anti-LBPA integrated intensity (z-score) [1],LBPA endosome anti-LBPA integrated intensity (z-score) [2],whole-cell filipin (z-score) [3],whole-cell filipin (z-score) [4],filipin (z-score) [5],filipin (z-score) [6]
CC(=O)OCC1=C(C(=O)O)N2C(=O)[C@@H](NC(=O)Cc3cccs3)[C@H]2SC1 [Cephalothin sodium salt],-0.468,-0.884,-0.46,-0.115,-0.456,-0.652
CC(=O)Nc1nnc(S(N)(=O)=O)s1 [Acetazolamide],-0.546,-1.16,-0.799,-0.564,-0.395,-0.429
C=C1C[C@H]2[C@@H]3C=C(C)C4=CC(=O)CC[C@]4(C)[C@H]3CC[C@]2(C)[C@@]1(OC(C)=O)C(C)=O [Melengestrol acetate],1.2,1.67,2.08,1.46,1.58,1.05
CN(C)CCOC(c1ccc(Cl)cc1)c1ccccn1 (configuration not stated) [Carbinoxamine maleate salt],-0.697,-0.856,-0.5,-0.502,-0.442,-0.169
NS(=O)(=O)c1cc2c(cc1Cl)N=C(CSCc1ccccc1)NS2(=O)=O [Benzthiazide],-0.596,-0.997,-0.0125,-0.328,-0.513,-0.593
Cn1cnc([N+](=O)[O-])c1Sc1ncnc2[nH]cnc12 [Azathioprine],-0.583,-0.922,-0.805,-1.15,-0.521,-0.677
O=C(O)CCc1nc(-c2ccccc2)c(-c2ccccc2)o1 [Oxaprozin],-0.435,-0.524,-0.0363,0.42,-0.35,-0.246
CCN(CC)C(=O)c1ccc(O)c(OC)c1 [Ethamivan],-0.477,-0.0996,-0.452,0.274,-0.43,-0.268
Cn1c(=O)c2c(ncn2C)n(C)c1=O [Caffeine],-0.331,-0.197,-0.0359,0.547,-0.318,-0.108
N=C(N)NS(=O)(=O)c1ccc(N)cc1 [Sulfaguanidine],-0.422,-1.14,-0.502,-0.128,-0.444,-0.493
O=C1OC(CN2CCOCC2)CN1/N=C/c1ccc([N+](=O)[O-])o1 (configuration not stated) [Furaltadone hydrochloride],-0.539,-0.499,-0.319,-0.322,-0.493,-0.666
C[C@H]1c2cccc(O)c2C(=O)C2=C(O)[C@]3(O)C(=O)C(C(N)=O)=C(O)[C@@H](N(C)C)[C@@H]3[C@@H](O)[C@@H]21 [Doxycycline hydrochloride],-0.633,-1.71,-0.0102,-0.552,-0.531,-0.743
CN1CCN(CCCN2c3ccccc3Sc3ccc(Cl)cc32)CC1 [Prochlorperazine dimaleate],2.82,1.36,0.00438,-0.198,1.66,1.98
COC(c1ccccc1)(c1ccccc1)[C@H](Oc1nc(C)cc(C)n1)C(=O)O [Ambrisentan],-0.48,-0.16,-0.0813,1.12,-0.393,-0.359
CCCOc1cc(N)ccc1C(=O)OCCN(CC)CC [Propoxycaine hydrochloride],0.303,1.24,0.398,0.62,-0.0905,0.287
CO/N=C(\C(=O)N[C@@H]1C(=O)N2C(C(=O)O)=C(COC(N)=O)CS[C@H]12)c1ccco1 [Cefuroxime sodium salt],-0.467,-0.812,-0.402,0.0343,-0.419,-0.472
NC(=O)C(c1ccccc1)(c1ccccc1)[C@@H]1CCN(CCc2ccc3c(c2)CCO3)C1 [Darifenacin hydrobromide],3.46,1.76,3.28,1.47,2.87,3.06
CCC1(C)CC(=O)NC1=O (configuration not stated) [Ethosuximide],-0.426,-0.83,-0.448,-0.207,-0.393,-0.464
COc1ccc(NS(=O)(=O)c2ccc(N)cc2)nn1 [Sulfamethoxypyridazine],-0.55,-1.31,-0.449,-0.237,-0.455,-0.522
CCN[C@H]1C[C@H](C)S(=O)(=O)c2sc(S(N)(=O)=O)cc21 [Dorzolamide hydrochloride],-0.573,-0.633,0.0896,0.22,-0.481,-0.217
COCCCC/C(=N\OCCN)c1ccc(C(F)(F)F)cc1 [Fluvoxamine maleate],0.482,2.11,1.69,0.282,0.839,0.935
CCCCCCCCNC(C)C(O)c1ccc(SC(C)C)cc1 (configuration not stated) [Suloctidil],2.96,-0.389,1.67,1.53,3.3,3.27
NCCC[C@H](N)CC(=O)N[C@H]1CNC(=O)[C@H]([C@H]2C[C@H](O)NC(N)=N2)NC(=O)/C(=C/NC(N)=O)NC(=O)[C@H](CO)NC(=O)[C@H](CO)NC1=O [Viomycin sulfate],-0.57,-1.06,-0.305,-0.46,-0.563,-0.474

# Reference: the supplement of paper PMC6607015
